Here are results for 39 compounds from PubChem BioAssay (EPA / NIEHS).

For orientation: AC50 means the concentration at which the activity in the assay is half-maximal.

The structures appear in SMILES notation. “And” between values parts separate entries of the source, which are not always exact repeats. Equal values may be shown once. Where a structure was tested more than once in an assay, its records may differ in their call. The source made the active and inactive calls. The calls were made as follows: active = hit-call score of the fitted dose curve at least 0.9, where 1 is the maximum; inactive = score below 0.9.

Read-out in the assay: Tissue plasminogen activator (tPA), PLAT (gene 5327)
Kind of assay: BSK_BE3C_tPA: BioMAP Diversity Plus: BE3C Assay for Tissue plasminogen activator (tPA) Biomarker Activity (AID 2283041). Conditions: primary human bronchial epithelial cells; actives raise or lower the signal. The protocol: BSK_BE3C is a cell-based, multiplexed-readout assay that uses bronchial epithelial cell, a human lung primary cell, with measurements taken at 24 hours after chemical dosing in a 96-well plate.BSK_BE3C_tPA is an assay component measured in the BSK_BE3C assay. It measures tPA antibody related to regulation of gene expression using ELISA technology.Data from the assay component BSK_BE3C_tPA was analyzed into 1 assay endpoint. This assay endpoint, BSK_BE3C_tPA, was analyzed with bidirectional fitting relative to DMSO as the negative control and baseline of activity. Using a type of binding reporter, gain or loss-of-signal activity can be used to understand changes in the signaling as they relate to the gene PLAT. Furthermore, this assay endpoint can be referred to as a primary readout, because this assay has produced multiple assay endpoints where this one serves a signaling function. To generalize the intended target to other relatable targets, this assay endpoint is annotated to the protease intended target family, where the subfamily is serine protease.
The levels of cell surface (or secreted, indicated by the prefix "s") biomarker endpoints were measured by ELISA. Overt cytotoxicity to cells in confluent adherent cultures (all systems other than the BT system) was assessed by measuring total protein levels using sulforhodamine B (SRB) staining in parallel cultures at the time of biomarker measurements, indicated as SRB endpoints. For proliferation assays for adherent cell types, individual cell types are cultured at sub-confluence and relative cell numbers quantified by SRB staining at time points optimized for each system (48 h: 3C and CASM3C systems; 72 h: BT and HDF3CGF systems; 96 h: SAg system). SRB was performed by staining cells with 0.1% SRB after fixation with 10% TCA and reading wells at 560 nm.Viability and proliferation of PBMC (T cells) was quantified by Alamar Blue reduction for the SAg and BT systems. For PBMC viability (referred to as PBMC Cytotoxicity within the assay endpoint names), cells were plated (75,000/well in a 96-well plate) and then chemical samples added for 1 h before addition of activators, SEB and TSST-1 (20 ng/mL final concentration each). Cells were incubated for 90 h. Then, Alamar Blue (20 uL/well) (Invitrogen, Cat DAL1100) was added for 6 h, and the plates were read with a fluorescence microplate reader at 546/580 nm (excitation/emission). For PBMC proliferation, cells were plated and activated as above but incubated for only 16 h prior to addition of Alamar Blue. Plates were read after 6 h.
For the compound `O=C(O)CCC(F)(C(F)(F)F)C(F)(F)F`, the outcome was inactive. Regarding `CC(=O)C(Cl)C(=O)N(C)C` (stereo not given), the AC50 is 20 µM (active).

For the compound `O=C(O)C(F)(F)C(F)(F)C(F)(F)C(F)(F)C(F)(F)C(F)(F)C(F)(F)C(F)(F)C(F)(F)C(F)(F)F`, the AC50 was 7.65 µM (active) and 5.33 µM (active); the result was inactive. For `C(=NC1CCCCC1)=NC1CCCCC1`, the result was inactive. On the same count and under the same terms, then `Nc1ccc(-c2ccc(N)c(Cl)c2)cc1Cl`, with “inactive”.

For the compound `O=Cc1cccc(Oc2ccccc2)c1`, the result was inactive. On the same count and under the same terms, the result for `NC(=S)Nc1ccccc1` reads “inactive”; that for `CCOP(=S)(OCC)Oc1nc(Cl)c(Cl)cc1Cl`, “inactive”; that for `CCC(=O)C(CC(C)N(C)C)(c1ccccc1)c1ccccc1` (stereo not given), “inactive”. Take `BrCCBr`: the result was inactive. Turning to `Cc1ccccc1N`, the outcome was inactive. Regarding `COP(=S)(OC)Oc1ccc(S(=O)(=O)N(C)C)cc1`, the result was inactive. Turning to `CC(C)(OO)c1ccccc1`, the outcome was inactive.

In the case of `Oc1ccc(-c2ccccc2)cc1`, the outcome was inactive.

Consider `CC(C)(C)c1cc(O)ccc1O`, for which the outcome was inactive. Same read-out and setting: the result for `CCOP(=S)(OCC)SCSP(=S)(OCC)OCC` reads “inactive”. With `C[C@@H]1C[C@@H]([C@H](O)CC2CC(=O)NC(=O)C2)C(=O)[C@@H](C)C1`, the AC50 is 2.91 µM (active). In the case of `C=CC(=O)OCCCCCC(C)C`, the result was inactive. On the same count and under the same terms, the result for `O=[N+]([O-])c1ccc2c3c(cccc13)CC2` reads “inactive”. As for `O=C(Nc1ccc2[nH]ccc2c1)c1cc2cc(F)ccc2n1Cc1cccc(F)c1`, the AC50 is 5.75 µM (active).

As for `CCN1CCC2(CC1)COc1cc3c(cc12)N(C(=O)c1ccc(-c2ccc(-c4nnc(C)o4)cc2C)cc1)CC3`, the AC50 was 18.7 µM (active).

As to `Nc1ncc([N+](=O)[O-])s1`, the outcome was inactive. Turning to `CC(C)(C)CC(C)(C)c1ccc(O)cc1`, the AC50 was 13.2 µM (active). Regarding `O=[N+]([O-])c1ccc(O)c([N+](=O)[O-])c1`, the result was inactive. On to `CC(C)(c1ccccc1)c1ccc(O)c(C(C)(C)c2ccccc2)c1`, for which the AC50 was 14.7 µM (active). Still for that read-out and setting: then `Oc1cccc2cccnc12`, with 2.07 µM (active); and `CCCCCCCCc1ccc(O)cc1`, with 25 µM (active). Take `ClC1(Cl)C2(Cl)C3(Cl)C4(Cl)C(Cl)(Cl)C5(Cl)C3(Cl)C1(Cl)C5(Cl)C24Cl` (stereo not given): the outcome was inactive. Regarding `CC(=O)[O][Hg][c]1ccccc1`, the AC50 is 0.537 µM (active). Still for that read-out and setting: the result for `CCC(C)(C)c1ccc(O)c(C(C)(C)CC)c1` reads 26.6 µM (active). On the same count and under the same terms, the result for `CCOC(=O)/C=C(C)/C=C/C[C@@H](C)CCCC(C)C` reads 9.78 µM (active). With `CN(C)N=O`, the result was inactive. The same measure, in the same setting: the result for `ClC1=C(Cl)[C@]2(Cl)[C@H]3[C@H]([C@H]4C=C[C@H]3C4)[C@@]1(Cl)C2(Cl)Cl` reads “inactive”; that for `COc1cc(OC)nc(NC(=O)NS(=O)(=O)c2ncccc2C(=O)N(C)C)n1`, “inactive”; that for `O=S(=O)(c1ccc(Cl)cc1)c1ccc(Cl)cc1`, “inactive”.

For the compound `O=C1C2(Cl)C3(Cl)C4(Cl)C(Cl)(Cl)C5(Cl)C3(Cl)C1(Cl)C5(Cl)C24Cl` (stereo not given), the concentration at half-maximal activity (AC50) was 3 µM (active). For `CCSC(C)CC1CC(=O)C(C(CC)=NOC/C=C/Cl)=C(O)C1` (stereo not given), the result was inactive.

Take `CC1(C)Cc2cccc(O)c2O1`: the result was inactive. Same read-out and setting: the result for `COP(=S)(OC)Oc1c(Cl)cc(C)cc1Cl` reads “inactive”.
